# This is one part of a sample in which hits are shown more often than they occur.
# Methyltransferases = Primary Screen for Target Class Profiling of Small Molecule Inhibitors of Methyltransferases. purified enzyme, MTase-Glo SAH luminescence; stronger effect = lower value. calls only at 40 µM. actives 3.9% (n = 25,000); call rule not given here
#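 Each enzyme was assayed with SAM and its substrate. SAH formation detected by MTase-Glo luminescence; single-point 40 uM screen[…].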
# An asterisk follows results filed as active; i = inactive; + = active, no number; ! = not active in a repeat. % is set by controls: 0 for no effect and ±100 for the full control effect.
SMILES,Methyltransferases
CC(C)COC(=O)c1ccc2c(c1)C1C=CCC1C(c1ccc(Cl)cc1)N2 (configuration not stated),i
CCC1Oc2ccc(NC(=O)c3ccccc3OC(C)=O)cc2CN(Cc2ccccc2F)C1=O (configuration not stated),i
OCC1OC(Oc2cc(O)cc(/C=C/c3ccc(OC4OC(CO)C(O)C(O)C4O)cc3O)c2)C(O)C(O)C1O (configuration not stated),i
CN(C)[C@H]1CCN(C(=O)Cc2cn(C)c3ccccc23)C[C@H]1CCC(=O)O,i
CCC(C)C(=O)OC[C@H]1O[C@H](O[C@H]2O[C@H](CO)[C@@H](O)[C@H](O)[C@H]2O)[C@H](O)[C@@H](O)[C@@H]1O (some centres not stated),i
CC1(C(=O)NCc2ccc(Cl)cc2)Cn2c(ccc2-c2ccco2)C(=O)N1Cc1ccccc1F (configuration not stated),i
Cc1nc2c3ccccc3n3c(CCCC(=O)NCC(C)c4ccccc4)nnc3n2n1 (configuration not stated),i
Cc1ccc(CNC(=O)c2ccc3c(=O)[nH]c4c(C(=O)NCC5CCCO5)sc(=S)n4c3c2)cc1 (configuration not stated),i
O=C1CCN(C(=O)c2ccoc2)CCCC(c2nc(-c3cccnc3)no2)CCN1 (configuration not stated),i
CC(C)CCNC(=O)C1(C)Cn2c(ccc2-c2ccco2)C(=O)N1Cc1ccccc1Cl (configuration not stated),i
C=C[C@H]1[C@H](O[C@@H]2O[C@H](CO)[C@@H](O)[C@H](O)[C@H]2O)OC=C(C(=O)OC)[C@H]1CCO,+
Cc1ccc(C)c(N2C(=O)c3cc4sccc4n3CC2(C)C(=O)NC2CCCCC2C)c1 (configuration not stated),i
CN(c1ccccc1CNc1nc(Nc2ccc3c(c2)CC(=O)N3)ncc1C(F)(F)F)S(C)(=O)=O,+
CN(C)CCN(C)[C@H]1[C@@H]2OC[C@@H](O2)[C@@H](NC(=O)Nc2cccc(C#N)c2)[C@@H]1O,i
COc1cc(O)cc(/C=C/c2ccc(O[C@@H]3O[C@H](CO)[C@@H](O)[C@H](O)[C@H]3O)cc2)c1,i
Cc1ccc(N(CC(=O)N[C@H]2C[C@@H]3OCC[C@H]23)S(C)(=O)=O)cc1,i
COc1cccc(C(=O)N2CCN(C(=O)COc3cccc(C)c3)CC2)c1OC,i
C=Cc1ccc(CSc2nnc3n(CCC)c(=O)c4ccc(Cl)cc4n23)cc1,i
Cc1ccc(-c2noc(CCCC(=O)N3CCC(CCOc4ccccc4F)C3)n2)cc1 (configuration not stated),i
O=C(c1ccc(Cl)cc1)N1CCN(c2ccnc3cc(Cl)ccc23)CC1,+
O=S1(=O)CCN(Cc2cc(NCC3CCOCC3)c3[nH]c(-c4ccccc4)cc3c2)CC1,+
CC12CC(O)C(O)C=C1c1cc(O)cc(O)c1C(=O)O2 (configuration not stated),i
O=C(c1nc2ccccc2n(C2CCCC2)c1=O)N1CCCC1,i
CC(C)(O)/C=C/CC(C)(O)C1C(O)CC2(C)C3CCC4C(C)(C)C(=O)CCC4(C)C3CCC12C (configuration not stated),i
CCOC(=O)c1cnc2ccc(Br)cc2c1Nc1cccc(C(C)=O)c1,i
SMILES,Methyltransferases
COC(=O)c1cc2n(n1)CC(C)(C(=O)NC1CCCCCC1)N(c1cccc(C)c1C)C2=O (configuration not stated),i
O=C(c1ccccc1Cl)N1CCCC(C(=O)N2CCC(c3ccccc3)CC2)C1 (configuration not stated),i
CCCCc1oc2ccc(NS(C)(=O)=O)cc2c1C(=O)c1ccc(OCCCN(CCCC)CCCC)cc1,i
O=C(CCCCCCC(=O)Nc1ccccc1)NO,i
CCOC(=O)c1cc2n(n1)CC(C)(C(=O)NCc1ccc(F)cc1)N(Cc1ccc(Cl)cc1)C2=O (configuration not stated),i
OC[C@H]1O[C@@H](OC[C@H]2O[C@@H](OC/C=C/c3ccccc3)[C@H](O)[C@@H](O)[C@@H]2O)[C@@H](O)[C@@H]1O,i
COc1cc2c(cc1-c1c(C)noc1C)ncc1[nH]c(=O)n([C@H](C)c3ccccn3)c12,+!
N[C@@H](Cc1cc(I)c(Oc2cc(I)c(O)c(I)c2)c(I)c1)C(=O)O,+
CCCc1c(-c2ccc(O)cc2)nn(-c2ccc(O)cc2)c1-c1ccc(O)cc1,+
C=C1C(=O)OC2C1CCC(=C)C1CC(OC(C)=O)C(=C)C12 (configuration not stated),+
Cc1ccc(NC(=O)c2sc(=S)n3c2[nH]c(=O)c2cc(Cl)ccc23)c(C)c1,i
COc1ccccc1OCc1cc(C(=O)N2CCCCCCCC2)n[nH]1,i
c1ccc2c(Nc3nnc(-c4ccncc4)s3)cccc2c1,i
Cc1ccccc1CN1C(=O)c2ccc(-c3ccco3)n2CC1(C)C(=O)NC1CCCCC1 (configuration not stated),i
CC1OC(OC2CCC3(C)C(CCC4(C)C3C=CC35OCC6(CCC(C)(C)CC63)CCC45C)C2(C)CO)C(OC2OC(CO)C(O)C(O)C2O)C(O)C1OC1OC(CO)C(O)C(O)C1O (configuration not stated),i
CC(C)n1c(=O)c2ccc(C(=O)NC3CCCC3)cc2n2c(=O)[nH]nc12,i
O=C(CCCCN1CCOCC1)Nc1ccc(-c2cccnc2)cc1,i
CCOC(=O)C1(Cc2ccc(F)cc2)CCCN(C(=O)c2cc3nc(C)cc(C)n3n2)C1 (configuration not stated),i
CCCN1C(=O)c2cc(C(=O)NCc3ccc(OCC)c(OC)c3)nn2CC1(C)C(=O)NC1CCCC1 (configuration not stated),i
COc1cc2c(cc1-c1c(C)noc1C)ncc1[nH]c(=O)n(C(C)c3ccccn3)c12 (configuration not stated),+!
CC(C)NC(=O)c1nsc(C(=O)NCc2ccncc2)c1N,i
CCCCc1ccc(CN2C[C@@H]3CC[C@H](C2)N(Cc2ccccn2)C3=O)s1,i
COc1cc([C@H]2OC[C@](O)(Cc3ccc(O[C@@H]4O[C@H](CO)[C@@H](O)[C@H](O)[C@H]4O)c(OC)c3)[C@@H]2CO)ccc1O,i
CCn1c(=O)n(CC)c2cc(S(=O)(=O)Nc3ccc(F)cc3)ccc21,i
Cc1cc(N)c2ccccc2[n+]1CCCCCCCCCC[n+]1c(C)cc(N)c2ccccc21,+
SMILES,Methyltransferases
CCCC(=O)NCCc1c2n(c3ccc(OC)cc13)CCCc1ccccc1-2,+
CC(C)Cn1nc(CNC(=O)c2ccccc2C(F)(F)F)c2ccccc21,i
O=C1CCCCCN1C1CCN(Cc2ccsc2)CC1,i
COc1cc(NC(=O)N2CCn3cccc3C2C)cc(OC)c1 (configuration not stated),i
Cc1nn(-c2ccccc2)c2c1C(C)N(C1CCN([S+](=O)([O-])c3c(C)noc3C)C1)C2=O (configuration not stated),i
Cc1nnc([C@H]2CCN(C3CCN(C)CC3)C2)o1,i
CC(C)(C)c1ccc(S(=O)(=O)NCCn2c(CCc3ccccc3)nc3ccccc32)cc1,i
CC(C)CCn1c(=O)c2ccccc2n2c(SCC(=O)NC(C)C)nnc12,i
CCCC1c2cccn2CCN1C(=O)Nc1ccc(C)c(F)c1 (configuration not stated),i
CC(=O)c1c(C)cc(O[C@@H]2O[C@H](CO)[C@@H](O)[C@H](O)[C@H]2O)cc1O,i
CCc1noc([C@@H]2CC(F)(F)CN2C(=O)Cc2cccnc2)n1,i
COc1ccc(NC(=O)c2nc3sccn3c2-c2cccc(OC)c2)cc1,i

# Screening data (PubChem BioAssay)
